Among the data in PubChem BioAssay (NCI) are growth values, retold here.

Each structure is given as a SMILES string. Compounds without any hit were thinned out: in the full panel of roughly 83,000, 20% have a hit.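 Values shown are percent growth following 48 h exposure of cells in 96-well plates to a single concentration of compound; below 10 was considered active.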 Unmarked numbers belong to inactive results. Calls of active or inactive are those of the source.

Test systems include HT29 colon; SNB-75 CNS; SNB-19 CNS; U251 CNS; SK-MEL-5 melanoma; UACC-62 melanoma; LOX IMVI melanoma; SK-MEL-28 melanoma; PC-3 prostate.
Holding throughout (assay): NCI-60 one-dose screen, 48 h (100 = growth as untreated, 0 = no growth, -100 = all killed)
What all share (conditions): 10 µM unless noted

On to `Cc1ccccc1COc1ccc(-c2ccnn2-c2ccc(Cl)cc2)cc1`, for which the growth was 17.6% in the test with HT29 colon; 60.7% in the test with SNB-75 CNS; 62% in the test with SNB-19 CNS; 46% in the test with U251 CNS; 66.6% in the test on SK-MEL-5 melanoma; 60.7% in the test with UACC-62 melanoma. Besides, the growth in the test on LOX IMVI melanoma was 64.3%; in the test on SK-MEL-28 melanoma it was 69.4%.
Take `O=C1c2cc3c(cc2-c2c1c1ccc(Cl)cc1c(=O)n2CCCN1CCOCC1)OCO3`: the growth in the test with HT29 colon was 63.3%; in the test on SNB-75 CNS, 84.2%; in the test with SNB-19 CNS, 47.1%; in the test with U251 CNS, 27.4%; with PC-3 prostate it was 74%; with UACC-62 melanoma it was 23.6%. Besides, the values for the growth with LOX IMVI melanoma and in the test on SK-MEL-28 melanoma were 26.7% and 99.9%, respectively.
As for `Clc1ccc2nc3nc4ccc[nH]c4cc3c2c1`, the growth in the test with HT29 colon is 83.8%; in the test on SNB-75 CNS, 88.8%; with SNB-19 CNS, 89%; in the test with PC-3 prostate, 75.1%; in the test on UACC-62 melanoma, 80.4%; in the test with LOX IMVI melanoma it was 91.9%. In addition, the growth in the test on SK-MEL-28 melanoma is 111%.
For the compound `COc1cc(C2CC(=O)c3ccccc3N2)cc(OC)c1OC` (stereo not drawn), the growth in the test with HT29 colon is 77.8%; with SNB-75 CNS, 94.7%; in the test on SNB-19 CNS, 97.1%; in the test on U251 CNS it was 88.5%; with SK-MEL-5 melanoma it was 99.5%; in the test on UACC-62 melanoma it was 94.1%. Also, the growth with LOX IMVI melanoma was 104%; in the test with SK-MEL-28 melanoma, 107%.
For `O=S(=O)(Nc1ccc(Cl)c(F)c1)c1ccc(-c2cnc(C3CC3)o2)cc1`, the growth was -6.67% (active) in the test on HT29 colon; -7.32% (active) with SNB-75 CNS; 44.9% with SNB-19 CNS; 29.9% in the test on PC-3 prostate; 17.4% with SK-MEL-5 melanoma; 24.8% with UACC-62 melanoma. The growth in the test on LOX IMVI melanoma was 40.3%; in the test on SK-MEL-28 melanoma, 58.5%.
As to `C=CC(=O)Nc1cccc(-c2nc(SC)nc(Nc3ccccc3OC)c2C#N)c1`, the growth in the test on HT29 colon is 2.25% (active); with SNB-75 CNS, 24.4%; in the test with SNB-19 CNS, 74.5%; with PC-3 prostate it was 31.9%; with SK-MEL-5 melanoma, 66.7%; in the test with UACC-62 melanoma, 75%. The growth in the test with LOX IMVI melanoma was 16.9%; in the test with SK-MEL-28 melanoma it was 50.8%.
Consider `N#Cc1nnn(-c2ccc(S(N)(=O)=O)cc2)c1NC(=O)CCl`, for which the growth in the test on HT29 colon was 102%; in the test on SNB-75 CNS, 85.5%; in the test with SNB-19 CNS, 96.3%; with U251 CNS, 92.3%; in the test on PC-3 prostate it was 89.7%; in the test on UACC-62 melanoma, 96.6%. In addition, the growth in the test with LOX IMVI melanoma was 94.6%; with SK-MEL-28 melanoma it was 104%.
Regarding `CC1=C/C(=C(\c2ccc(N(C)C)cc2)c2ccc([N+](C)(C)C)cc2)C=CC1=[N+](C)C`, the growth is 36.5% in the test with HT29 colon; 80.5% in the test with SNB-75 CNS; 77% in the test with SNB-19 CNS; 25.7% with U251 CNS; 72.9% with PC-3 prostate; 97.6% in the test with UACC-62 melanoma. The growth with LOX IMVI melanoma is 69.1%; in the test on SK-MEL-28 melanoma, 72.3%.
Take `COc1ccc(-c2cc(-c3ccc(Nc4ccnc5cc(Cl)ccc45)cc3)nc(N3CCOCC3)n2)cc1`: the growth in the test with HT29 colon is 8.19% (active); with SNB-19 CNS, 28.2%; in the test on U251 CNS it was -37.7% (active); with PC-3 prostate, 46.9%; with UACC-62 melanoma it was 14.9%; with LOX IMVI melanoma, -58.6% (active). Besides, the growth in the test with SK-MEL-28 melanoma is 5.53% (active).
For the compound `O=C(/C=C/c1ccc(C(F)(F)F)cc1)Nc1ccc(C=C2c3ccccc3C(=O)c3ccccc32)cc1`, the growth in the test on HT29 colon was 46.5%; in the test with SNB-75 CNS, 46.6%; in the test with SNB-19 CNS it was 66.5%; in the test on U251 CNS it was 33.8%; with SK-MEL-5 melanoma, 44.7%; with UACC-62 melanoma, 52.2%. For the same compound, the growth in the test with LOX IMVI melanoma was 76.7%; in the test with SK-MEL-28 melanoma, 60.2%.
Turning to `CC[C@H]1OC(=O)[C@H](C)[C@@H](O[C@H]2C[C@@](C)(OC)[C@@H](O)[C@H](C)O2)[C@H](C)[C@@H](O[C@@H]2O[C@H](C)C[C@H](N(C)C)[C@H]2O)[C@](C)(O)C[C@H](C)CN(C)[C@H](C)[C@@H](O)[C@]1(C)O`, the growth was 102% in the test with HT29 colon; 80.8% in the test with SNB-75 CNS; 93.4% in the test with SNB-19 CNS; 94.8% in the test on U251 CNS; 91% in the test with PC-3 prostate; 98.3% in the test with UACC-62 melanoma. The growth was 87% with LOX IMVI melanoma and 114% with SK-MEL-28 melanoma.
`CCCCn1cnc2c(Sc3c([N+](=O)[O-])ncn3C)nc(N)nc21`: the growth in the test on HT29 colon is 99.7%; in the test on SNB-75 CNS, 84.3%; in the test on SNB-19 CNS, 96.3%; in the test with U251 CNS it was 101%; with SK-MEL-5 melanoma, 103%; in the test on UACC-62 melanoma, 88.9%. In addition, the growth in the test on LOX IMVI melanoma was 107%; with SK-MEL-28 melanoma, 98.8%.
In the case of `O=C1/C(=C/c2ccccc2O)N=C2SCCCN12`, the growth was 103% in the test on HT29 colon; 70.6% with SNB-75 CNS; 90.8% with SNB-19 CNS; 98.6% with U251 CNS; 88.2% in the test on PC-3 prostate; 96.5% with LOX IMVI melanoma.
`CCNC(=O)Oc1ccc(/C(=C(\C)c2ccc(Cl)cc2)c2ccc(OCCN(CC)CC)cc2)cc1`: the growth in the test on HT29 colon was -23.2% (active); with SNB-75 CNS, 45.2%; in the test on SNB-19 CNS it was 59.2%; in the test with U251 CNS, 21.1%; in the test with PC-3 prostate, 31.4%; in the test with UACC-62 melanoma, -68.3% (active). The growth was -59% (active) with LOX IMVI melanoma and -62.3% (active) in the test on SK-MEL-28 melanoma.
